Tests used:
Test in all cases: PBM binding z-score (relative to random genomic background probes); higher = stronger binding; sequences stand for … in GC…GCGATTGACAGCGTAGAATGAAGG
[1] = tested on: FXR:RXRa (NR concentration 270 nM, RXRa partner concentration 90 nM)
In short: (§1)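 Antibodies against each partner of ligand-free nuclear receptor dimers (one per run) detected binding on custom Agilent 4×180K protein-binding microarrays after 1 h incubation. The double-stranded probes had 34-nt variable regions carrying direct-repeat seeds, single-nucleotide variants, half-site ablations and random human genomic background sequences. Binding z-scores, from regression-normalized fluorescence, use the random background probes as reference.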

[2] = tested on: LXRa:RXRa (NR concentration 270 nM, RXRa partner concentration 90 nM)
In short: as §1

[3] = tested on: LXRa homodimer (NR concentration 270 nM)
In short: as §1

[4] = tested on: LXRb:RXRa (NR concentration 270 nM, RXRa partner concentration 90 nM)
In short: as §1

[5] = tested on: LXRb homodimer (NR concentration 270 nM)
In short: as §1

[6] = tested on: PPARa:RXRa (NR concentration 270 nM, RXRa partner concentration 90 nM)
In short: as §1

[7] = tested on: PPARg:RXRa 270nM:90nM, anti-RXR (NR concentration 270 nM, RXRa partner concentration 90 nM)
In short: as §1

[8] = tested on: PPARg:RXRa 30nM:10nM, anti-RXR (NR concentration 30 nM, RXRa partner concentration 10 nM)
In short: as §1

[9] = tested on: PPARg:RXRa 90nM:30nM, anti-RXR (NR concentration 90 nM, RXRa partner concentration 30 nM)
In short: as §1

[10] = tested on: PPARg:RXRa (NR concentration 180 nM, RXRa partner concentration 90 nM)
In short: as §1

Sequence | PBM binding z-score [1] | PBM binding z-score [2] | PBM binding z-score [3] | PBM binding z-score [4] | PBM binding z-score [5] | PBM binding z-score [6] | PBM binding z-score [7] | PBM binding z-score [8] | PBM binding z-score [9] | PBM binding z-score [10]
GATTCAGGGTCAGCTAGAGGCCAGAGTATGGAAA | 5.24 | 3.64 | -0.0707 | 3.25 | -0.355 | 5.13 | 4.14 | 1.13 | 3.05 | 
ATCTCTAGGTTAAAGTTCAGTGAATCCCGAGGAT | 2.96 | 3.76 | 3.34 | 2.61 | 1.62 | 5.59 | 8.62 | 8.86 | 9.27 | 
TCTTGTTGATCAAAGGTTAAGAAAGCCGAAGCCT | 1.37 | 2.26 | 0.368 | 2.11 | 0.469 | 3.71 | 6.29 | 5.57 | 6.85 | 
CCTACTGGGCCAAGGTCATAGATCAGTCAAAGCA | 2.72 | 2.93 | 0.673 | 2.72 | -0.469 | 4.19 | 4.41 | 2.23 | 3.84 | 
CGTCCAAGGTCAATTCTAGGTCAGTGAAAGCATT | 6.85 | 5.63 | 3.88 | 4.73 | 2.2 | 5.01 | 4.59 | 1.17 | 3.25 | 
CCTTACGGGTCTCTCCAGGTTATAGCATCGGAGT | 0.0576 | 2.63 | 0.136 | 0.0193 | -0.526 |  | -0.225 | -0.385 | -0.47 | -0.0815
CAAACTAGGTCAAGGGGTCAAAGTCCGCTTCCCG | 7.14 | 6.22 | 3.83 | 6.08 | 1.17 | 6.9 | 8.96 | 8.47 | 9.27 | 
GGAACGAGCGCAAAGTTGATAGCATCTGTCGACG | -0.856 | -0.827 | -0.68 | -1.1 | -1.22 |  | 3.31 | 0.951 | 2.9 | 1.51
ATATGTAGGTTAAGGGTCATGCAGGTTGGTTCGC | 4.83 | 4.77 | 2.17 | 4.13 | 1.3 | 6.71 | 10.2 | 10.9 | 11.9 | 
ATCTCTAGGTCAAAGTTCAGTGAATCCCGAGGAT | 5.79 | 6.34 | 6.95 | 4.67 | 3.69 | 6.3 | 9.63 | 10.4 | 10.7 | 
CAAACTAGGTCACCGGAAGGTCAAAGTTCGCATG | 6.72 | 6.36 | 5.74 | 5.3 | 1.86 | 6.44 | 8.11 | 6.06 | 8.3 | 
CAAAGTAGGTCACGAAAGGTCAAAGTCGAATGAC | 7.64 | 8.17 | 8.05 | 7.39 | 2.7 | 6.63 | 8.58 | 7.11 | 8.91 | 
CCTAGCAGACCAATCTGGGTCACTCAAGGCTTGA | 0.219 | 0.374 | -0.629 | 0.514 | -1.09 |  | 2.09 | 0.195 | 1.21 | 1.8
AGTGAAAGTTCAGGACGAGGTAACGTAAAGCACG | 3.78 | 3.69 | 1.17 | 1.94 | 0.34 |  | 4.03 | 1.48 | 2.89 | 3.61
CATACTAGGTCAAAGGTCAAAGTCGAGCCAACCA | 8.57 | 7.39 | 7.06 | 7.48 | 3.69 |  | 10.9 | 12.6 | 12.5 | 13.2
CCTACTGGGCCAACAAGGTCATTGATGCCGATAA | 2.09 | 2.49 | 1.44 | 2.45 | -0.582 |  | 3.3 | 0.856 | 2.31 | 3.23
TGACTGAGGTTAAAGATCAGGGAACGTGGCGTCG | 2.91 | 2.35 | -0.224 | 1.69 | -0.22 |  | 3.98 | 2.03 | 3.59 | 3.09
CAAACTAGGTCACGAAAGGTCAAAGTGGAATGAC | 7.59 | 8.25 | 7.92 | 7.19 | 2.79 |  | 8.11 | 7.1 | 8.54 | 10.6
ATCGAAAGGTGGACGAGGTGAGTATACACCGTTT | 0.217 | -0.178 | -0.304 | -0.111 | -0.212 |  | 0.439 | 0.356 | 0.402 | 0.872
CGTCCAAGGTCAAAGGTCAGGGAAGAGATGACGG | 8.68 | 6.78 | 3.32 | 6.96 | 1.53 |  | 9.03 | 8.32 | 9.6 | 11
CCTTACGGGTCAGTGACAGGTTATAGCATTTGGA | 4.29 | 3.37 | 0.351 | 2.96 | -0.126 |  | 2.4 | 0.815 | 1.86 | 1.94
CAAACTAGGTCACCGTAAGGTCAAAGTCCGCATG | 6.58 | 6.1 | 5.47 | 5.55 | 1.46 |  | 7.89 | 5.84 | 7.64 | 9.41
TCTAGTTGGTCAAAGGCCACACACTCGAAATGCG | 0.691 | 0.811 | 0.139 | 0.867 | -0.181 |  | 7.01 | 6.34 | 7.68 | 6.54
AGCTCTAGGTAAAAGTTCAGTGAATCCCGAGGAT | 0.542 | 0.948 | 0.969 | 0.702 | -0.253 |  | 7.47 | 6.13 | 7.9 | 7.73
CAAACTAGGTCACGAAAGGTCAAATTCGAATGAC | 7.71 | 8.3 | 8.38 | 7.56 | 3.75 |  | 8.52 | 7.21 | 8.47 | 10.6
CCTACTGGGCCATTCAGAGGTCATTGTTCATATG | 2.55 | 4.4 | 6.96 | 3.77 | 0.5 |  | 3.18 | 0.535 | 2.16 | 1.98

Sequence | PBM binding z-score [1] | PBM binding z-score [2] | PBM binding z-score [3] | PBM binding z-score [4] | PBM binding z-score [5] | PBM binding z-score [6] | PBM binding z-score [7] | PBM binding z-score [8] | PBM binding z-score [9] | PBM binding z-score [10]
TGAATGAGGTTTAAGATCAGGGAACGTGGCGTCG | -0.267 | -0.0856 | -0.566 | -0.625 | -0.285 |  | 1.49 | 0.74 | 1.15 | 0.663
AGAATGAGGTTAACAAAGATCAGGGAAACGCTTG | 2.66 | 5.37 | 0.105 | 2.63 | -0.171 |  | 2.59 | 1.09 | 1.88 | 2.62
CCTGCTCGGTCAATGGTCAGCTAAAGCAGCTCGC | 0.351 | 0.448 | -0.0838 | -0.541 | -0.234 |  | 1.43 | -0.317 | 0.846 | -0.00581
CCGACTTGGGCAAAGGTTACCATACTCAGTACGA | 0.847 | 1.32 | 0.214 | 1.68 | -0.6 |  | 6.29 | 5.67 | 7.54 | 6.45
AGAATGAGGTTACACGTAGATCAGGGAAGAAAGT | 2.62 | 1.97 | -0.126 | 1.74 | -0.022 |  | 2.76 | 0.95 | 1.91 | 2.84
CCTAGCAGGCCACGGTCACTCAAGCATTTCGCTT | 0.26 | 0.128 | -0.0188 | 0.0634 | -0.369 |  | 0.322 | -0.777 | -0.122 | 0.0164
TCATATAGGTAATAGGTGAAAGTCGGTGTGGTAA | 1.15 | 1.11 | 0.316 | 1.18 | 0.0131 |  | 6.84 | 6.19 | 7.27 | 6.6
CCTACTGGGGCAAAGGTCATTGATTCCAATGCTC | 4.69 | 5.21 | 2.93 | 4.78 | 0.406 |  | 10 | 9.73 | 11.1 | 12
ACTTACGGGTCAACGGGGTTATAGCACGCGTATA | 6.95 | 4.81 | 0.682 | 5 | 0.93 |  | 5.83 | 2.51 | 4.14 | 6.4
ATCTGTAGGTTATCGGGTCATTCAGTTTGCGCAT | 3.02 | 3.6 | 2.79 | 3.06 | 1.36 |  | 4.43 | 1.41 | 3.37 | 3.9
CCTGCTAGGTCAATGGTCAGCTAAAGCAGCTCGC | 3.01 | 2.21 | -0.22 | 1.4 | -0.359 |  | 5.49 | 3.2 | 5.15 | 4.36
ATATGTAGGTTACATCCGGGTCTTTCAGGCTATG | 0.415 | 2.91 | 0.384 | 1.23 | 0.526 |  | 4.07 | 1.55 | 3.34 | 4.92
CGTCCAAGCTCAGCAGGTCAGTGAAAGCGACGTG | -0.394 | -0.404 | -0.449 | 0.048 | -1.03 |  | -0.756 | -1.14 | -0.879 | -0.464
AGAATGAGGTTAAGATTAGGGAAACAGAATACAT | 2.33 | 1.73 | 0.0443 | 1.78 | -0.185 |  | 2.36 | 0.986 | 1.91 | 2.52
AGAATGAGGTTACCAGAGATCAGGGAAACGCTTG | 2.17 | 6.18 | -0.181 | 3.62 | -0.177 |  | 2.74 | 0.897 | 1.85 | 2.77
GCTGCTAGGTCGACTGATGGTCAGCTAAAGCTCG | -0.376 | -0.522 | -0.803 | -0.528 | -1.35 |  | -0.365 | -0.591 | -0.382 | -0.467
CCCGCTAGGTCATGGTCAGCTAATCTACAGTATG | 3.68 | 2.72 | 0.611 | 2 | -0.348 |  | 2.82 | 0.967 | 1.94 | 2.43
TCAGATAGGTAAAGGTGAAAGTCGAACGATATGA | 0.962 | 1.49 | -0.219 | 1.3 | -0.401 |  | 3.99 | 4.4 | 4.3 | 2.56
AATTCAGGGTCACTAGGCCAGAGTAGGTACGAAT | 6.96 | 6.2 | 1.95 | 4.99 | 1.68 |  | 7.59 | 4.55 | 6.76 | 9.15
CCTACTGGGCCAAGGTCTTTGATCAGTCAAAGCA | -0.503 | -0.304 | -0.544 | -0.54 | -0.812 |  | 1.32 | 0.0343 | 0.749 | 0.806
TAGCCTAGGTCATAGGCCAGTATACCACGCGAAC | 4.26 | 3.46 | 0.285 | 2.09 | -0.0669 |  | 4.54 | 2.36 | 4.03 | 4.51
TAGCCTAGGTCATTCAGGGGCCAGTATGGAAAGC | 4.71 | 3.88 | 0.839 | 2.81 | 1.22 |  | 2.25 | 0.204 | 1.74 | 2.1
TAGCCTAGGTTATGCGGGCCAGTATAGTGTCGGC | -0.487 | -0.497 | -0.618 | -0.71 | -1.29 |  | -0.446 | -0.658 | -0.569 | 0.00764
TATACAGGGTCTAAGGCCAGAGTACGAATGTCGA | 0.41 | 0.239 | 0.14 | 0.157 | 0.936 |  | 1.86 | 0.951 | 1.51 | 1.09
TAGCCTAGGTCATGCGGGCCAGTATAGTGTCGGC | 3.95 | 3.16 | 0.141 | 1.55 | -0.409 |  | 2.32 | -0.028 | 1.01 | 1.98
AAATGTAGGTTAAGGGTCATTCAGGTTGGTTCGC | 5.31 | 4.71 | 3.07 | 4.53 | 1.39 |  | 9.63 | 10.5 | 10.8 | 11.7
